From PubChem BioAssay
POLB inh – DNA polymerase beta (human) inhibition. Potency, µM (highest dose often 114 µM), without a hit: at the top dose activity change, negative = inhibition, usual class: inhibitors. 340,000 compounds, 1.3% hits. P06746. Pol beta primer extension/strand displacement, fluorescence kinetic; also: % is scaled to controls: 0 for no effect and ±100 for the full control effect
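Preincubation: enzyme (10 nM) with compound, 15 min, RT. Reaction: substrate added to 50 nM final. Reads: 0 and 10 min. Analysis: normalized, Hill fit.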
L3MBTL1 inh – blocks human L3MBTL1; Q9Y468; AlphaScreen L3MBTL1–H3K9me1 peptide binding; Potency, µM (series often up to 57.1 µM), for the others: top-dose activity, negative = inhibition, usual class: inhibitors; 230,000 compounds, 0.66% hits; also: % is scaled to controls: 0 for no effect and ±100 for the full control effect; nearly all actives have a fitted effect of over 60% in size
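L3MBTL1 (50 nM) pre-complexed 30 min with biotinylated H3(1-15)K9me1 peptide (75 nM), then compounds added for 30 min at room temperature; AlphaScreen streptavidin donor/nickel chelate acceptor beads (10 ug/mL final) read after 30 min dark incubation.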
Pol iota inh – DNA polymerase iota (human) inhibition | 390,000 compounds, 1% hits | Potency, µM (top dose mostly 115 µM), inactives show at the highest dose activity, negative = inhibition, hits mostly inhibitors | Pol iota fluorescent replication assay, 10 min | Q9UNA4 | AID 588590
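Fluorescent replication assay read twice, at 0 min and 10 min after adding 50 nM (final) substrate. Enzyme (10 nM) and compounds were first incubated 15 min at room temperature; enzyme-free buffer wells were negative controls.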
POLH inh – blocks human DNA polymerase eta activity; AID 588591; recombinant Pol eta, fluorescent DNA replication assay; Potency, µM (series often up to 114 µM), without a hit: top-dose activity change, negative = inhibition, most hits filed as inhibitors; Q9Y253; 390,000 compounds, 1.2% hits; also: % is scaled to controls: 0 for no effect and ±100 for the full control effect
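Pol eta at 10 nM preincubated with compounds 15 min at room temperature; reaction started with fluorescent substrate (50 nM final) and read kinetically at 0 and 10 min.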
Pol kappa inh – DNA polymerase kappa (human) inhibition; 400,000 compounds, 0.53% hits; purified Pol kappa, fluorescent DNA synthesis assay, 10 min; Q9UBT6; AID 588579; Potency, µM (doses to about 107 µM), for inactives: at the top dose activity, negative = inhibition, usual class: inhibitors; also: % is scaled to controls: 0 for no effect and ±100 for the full control effect
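10 nM Pol kappa preincubated 15 min at room temperature with compounds, then reaction started with substrate at 50 nM final. Fluorescence read kinetically at 0 and 10 min; buffer-only wells served as negative control.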
APE1 inh-1 – APE1 (human) endonuclease inhibition | recombinant APE1, TAMRA/BHQ-2 abasic DNA cleavage fluorescence | Potency, µM (top dose mostly 65.8 µM), without a hit: at the top dose activity change, negative = inhibition, most hits filed as inhibitors | P27695 | AID 2517 | 350,000 compounds, 0.35% hits;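 also: plate controls were vehicle for no effect and reference inhibitor for full effect; nearly all actives have a fitted effect of over 55% in size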
Target sequence (P27695 whole entry, looked up): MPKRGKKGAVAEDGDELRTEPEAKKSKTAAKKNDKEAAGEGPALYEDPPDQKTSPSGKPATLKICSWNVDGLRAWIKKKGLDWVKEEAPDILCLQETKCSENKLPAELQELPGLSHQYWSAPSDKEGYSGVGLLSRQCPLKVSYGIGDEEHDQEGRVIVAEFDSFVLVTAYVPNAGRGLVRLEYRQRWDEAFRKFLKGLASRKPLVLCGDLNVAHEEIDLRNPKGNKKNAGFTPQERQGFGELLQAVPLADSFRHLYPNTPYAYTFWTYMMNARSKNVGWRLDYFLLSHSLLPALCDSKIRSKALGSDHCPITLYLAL
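Compound pre-exposure to 0.75 nM APE1, 15 min at ambient temperature. Reaction initiated with 50 nM TAMRA/BHQ-2 THF substrate, read immediately in kinetic mode, 525 nm excitation, 598 nm emission.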
DNA dye displace – displaces fluorescent dye from DNA, flagging APE1 artifacts | shares compounds with APE1 inh-1 | DNA fluorescent dye displacement counterscreen, fluorescence | Potency, µM (series often up to 28.5 µM), for the others: at the highest dose activity change, negative = inhibition, actives largely listed as inhibitors | 480 compounds, 7% hits | AID 2564;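 also: loss of thiazole orange fluorescence as the dye is displaced from duplex DNA; 0% = ThO with dsDNA and no compound and -100% = ThO without dsDNA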
EndoIV counter – Endo IV (E. coli) inhibition counter-screen; E. coli Endo IV, fluorogenic AP-site DNA cleavage; Potency, µM (highest dose often 27.1 µM), inactives show at the top dose activity change, negative = inhibition, most hits filed as inhibitors; shares compounds with APE1 inh-1; 560 compounds, 4% hits;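 also: plate controls were uninhibited enzyme wells for no effect and no enzyme buffer wells for full effect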
APE1 inh-2 – APE1 (human) endonuclease inhibition, confirmation | 750 compounds, 44% hits | AID 2572 | shares compounds with APE1 inh-1 | purified APE1, fluorogenic abasic-site DNA cleavage | Potency, µM (highest dose often 57.1 µM), without a hit: top-dose activity change, negative = inhibition, usual class: inhibitors; also: % is scaled to controls: 0 for no effect and ±100 for the full control effect; nearly all actives have a fitted effect of over 30% in size
APE1 FP – displaces DNA from human APE1 in FP assay; shares compounds with APE1 inh-1; Potency, µM (highest dose often 28.5 µM), for the others: top-dose activity, negative = inhibition, hits mostly inhibitors; APE1 binding to TAMRA-labelled double-stranded DNA, fluorescence polarization displacement; 480 compounds, 7% hits; also: % is scaled to controls: 0 for no effect and ±100 for the full control effect
Starred values were filed as active, the others as inactive; i = inactive; ? = inconclusive; nt = no result given; [ ] = another dose, or the depositor's remark. An excerpt weighted towards active compounds, which were near 2.5% of everything screened. Calls follow the shape of the dose curve; as a rule, active = well fitted curve in the direction sought with a large enough effect; inconclusive = small, poorly fitted or top-dose-only effect, or another doubt; inactive = no such curve, though single readings can be large; an effect the other way counts as inactive or inconclusive. Potency is read from the fitted curve at half-maximal effect.

SMILES	POLB inh	L3MBTL1 inh	Pol iota inh	POLH inh	Pol kappa inh	APE1 inh-1	DNA dye displace	EndoIV counter	APE1 inh-2	APE1 FP
COc1ccc(S(=O)(=O)Nc2cccc(S(=O)(=O)N3CCCCCC3)c2)cc1	20%	-7%	-2%	-17%	-7%	9%	nt	nt	nt	nt
Cc1ccc(NC(=O)CSc2nc(N)cc(=O)[nH]2)cc1Cl	?	-12%	46%	-15%	-2%	35µM*	?	0%	-5%[24.4 µM]	-4%
O=C(Cn1nnc2ccccc21)NNC(=S)NC1CCCCC1	-4%	-13%	14%	-12%	12%	2%	nt	nt	nt	nt
COc1ccc(/C=N/NC(=O)COc2cccc3cccnc23)cc1OC	?	nt	?	?	?	-2%	nt	nt	?	nt
Fc1ccc(C(OCCCc2cnc[nH]2)c2ccc(F)cc2)cc1	-5%[57.1 µM]	nt	-10%[58.9 µM]	-7%[57.1 µM]	-7%[60.1 µM]	-2%	nt	nt	nt	nt
CCOC(=O)N1CCC(N2Cc3cccc(C(=O)NCc4ccc5c(c4)OCO5)c3C2=O)CC1	25µM*	-21%	45µM*	?	-51%	?	nt	nt	?	nt
COc1cc(O)c2c(c1)oc(=O)c1c3cc(O)c(O)cc3oc21	nt	nt	nt	nt	0.75µM*	1.8µM*	8.9µM*	87%[57.1 µM]	4.5µM*	1%[57.1 µM]
CCOC(=O)c1c(C)[nH]c(N=Nc2ccc(C)cc2C)c1C	-13%	?	2%	-11%	-11%	-6%	nt	nt	nt	nt
COc1cccc(N2CCN(CC(=O)NC(=O)NCc3ccco3)CC2)c1	7.9µM*	nt	13µM*	79µM*	?	?	-8%	0%	?	-2%
COc1c(CC=C(C)C)cc(C2CC(=O)c3c(O)cc(O)cc3O2)cc1CC=C(C)C (stereo not drawn)	-30%	nt	-6%	-21%	-12%	-1%	nt	nt	nt	nt
CCCCCC(=O)c1c(O)cc(OC)c(Cl)c1O	nt	nt	nt	nt	11%[60.1 µM]	-5%	nt	nt	nt	nt
COc1cc(/C=C2/C(=O)NN(c3cccc(Cl)c3)C2=O)cc(OC)c1O	?	-24%	?	-13%	-7%	6%	nt	nt	nt	nt
Nc1cc2nc[nH]c2cc1N	-3%	-13%	28%	-26%	-16%	-7%	nt	nt	?	nt
O=C(Cn1c(=O)n(Cc2ccco2)c(=O)c2c3c(sc21)CCCCC3)Nc1ccccc1	32µM*	?	13µM*	50µM*	?	11µM*	?	-5%	?	-1%
C=C1C=C(C(F)F)n2ncc(C(=O)NC(C)CC)c2N1 (stereo not drawn)	nt	nt	29%	nt	10%	nt	nt	nt	nt	nt
O=C(O)c1cc(O)c2c(c1)[C@H]([C@H]1c3cc(C(=O)O)cc(O)c3C(=O)c3c(O[C@@H]4OC(CO)C(O)C(O)C4O)cccc31)c1cccc(O[C@@H]3OC(CO)C(O)C(O)C3O)c1C2=O (stereo partly drawn)	nt	nt	nt	nt	0.89µM*	nt	nt	-30%[57.1 µM]	0.71µM*	nt
COc1ccccc1C(=O)NCc1ccco1	3%	-6%	-4%	-16%	-21%	5%	nt	nt	nt	nt
Cc1cccc(N2CC34C=CC(O3)C(C(=O)O)C4C2=O)c1 (stereo not drawn)	1%	4%	-6%	6%	-10%	-3%	nt	nt	nt	nt
CCCCC#Cc1ccccc1CC(=O)Nc1ccccc1	20%	10%	?	-7%	-6%	3%	nt	nt	?	nt
CC(=O)C[n+]1cccc2cc(Cl)ccc21	nt	nt	63%	nt	-24%	nt	nt	nt	nt	nt
CC(=O)[C@]1(O)Cc2c(O)c3c(c(O)c2[C@@H](O[C@H]2C[C@H](N)[C@H](O)[C@H](C)O2)C1)C(=O)c1c(O)cccc1C3=O	nt	nt	nt	nt	10µM*	25µM*	i	nt	7.9µM*	1.4µM*
CC1=NN(c2ccccc2)C(=O)/C1=C/c1ccc(Cl)cc1	-29%	?	?	-2%	2%	-3%	nt	nt	nt	nt
CC(=O)c1ccc(NC(=O)c2ccc3nc(-c4ccco4)c(-c4ccco4)nc3c2)cc1	2.8µM*	nt	3.2µM*	2.8µM*	7.9µM*	?	8.9µM*	?	4µM*	-46%
Oc1ccccc1C=NN=C1c2ccccc2-c2ccccc21	nt	nt	5%	-17%	-11%	nt	nt	nt	nt	nt
Cc1ccc(NC(=O)Cn2c(=O)n(-c3ccc(C)cc3)c(=O)c3c2cnn3C)cc1	4%	nt	-23%	-3%	-4%	nt	nt	nt	nt	nt
SMILES	POLB inh	L3MBTL1 inh	Pol iota inh	POLH inh	Pol kappa inh	APE1 inh-1	DNA dye displace	EndoIV counter	APE1 inh-2	APE1 FP
O=C(/C=C1\SC(=O)NC1=O)Nc1ccc(C(=O)O)cc1	7%	nt	?	-16%	-21%	11%	nt	nt	nt	nt
CC(C)(C)n1ncc2c(=O)n(Cc3ccc(-c4ccccc4C#N)cc3)cnc21	nt	nt	20%	nt	13%	12%	nt	nt	nt	nt
Cc1ccc2nc(CSc3nnc(-c4ccco4)o3)cc(=O)n2c1	?	-19%	?	-6%	-7%	22µM*	-7%	4%	-22%	-4%
CSc1ncccc1C(=O)NNC(=O)c1ccc(NS(=O)(=O)c2cccs2)cc1	nt	0%	10%	-1%	-21%	-15%	nt	nt	nt	nt
O=S(=O)(O)c1ccc2c(c1)-c1nc-2nc2[nH]c(nc3nc(nc4[nH]c(n1)c1ccc(S(=O)(=O)O)cc41)-c1ccc(S(=O)(=O)O)cc1-3)c1ccc(S(=O)(=O)O)cc21	nt	nt	nt	nt	-94%[60.1 µM]	0.32µM*	0.56µM*	-93%[57.1 µM]	0.05µM*	0.14µM*
O=C(NN=C1c2ccccc2-c2ccccc21)c1ccccc1	?	3.2µM*	4%	3%	-11%	13µM*	nt	nt	-28%	nt
CC1CCN(S(=O)(=O)c2cc(C(=O)N3CCN(c4ccccc4)CC3)ccc2Br)CC1	nt	nt	nt	-14%	nt	nt	nt	nt	nt	nt
Cc1c(Cl)cccc1N=Cc1ccc([N+](=O)[O-])s1	?	?	35µM*	89µM*	-17%	?	?	3%	-8%[24.4 µM]	10%
C=CCc1cc(C)ccc1OCC(O)CN1CCN(c2ccccc2)CC1 (stereo not drawn)	5%	2%	3%	-22%	-10%	?	nt	nt	nt	nt
